# The list is not random: actives were taken first. Their share in the collection is about 0.82%.
# FadD28 FP inh = inhibitors of FadD28 bisubstrate probe binding, primary screen, biochemical, fluorescence polarization, single point | inhibition, % at 12.5 µM | 360,000 tested, 0.22% active; in the data active = inhibition above about 8.5%, passing the limit was not always enough
# Mtb UGM inh = M. tuberculosis UGM enzyme inhibitors, primary screen, biochemical, fluorescence polarization, single point; UDP-galactopyranose mutase (Mycobacterium tuberculosis (strain ATCC 25618 / H37Rv)), …; purified UGM, fluorescence polarization probe displacement; inhibition, % at 10 µM; 320,000 tested, 0.06% active; AID 504406, 2011; in the data active = inhibition above about 10%, passing the limit was not always enough
# Target sequence (P9WIQ1 whole entry, looked up): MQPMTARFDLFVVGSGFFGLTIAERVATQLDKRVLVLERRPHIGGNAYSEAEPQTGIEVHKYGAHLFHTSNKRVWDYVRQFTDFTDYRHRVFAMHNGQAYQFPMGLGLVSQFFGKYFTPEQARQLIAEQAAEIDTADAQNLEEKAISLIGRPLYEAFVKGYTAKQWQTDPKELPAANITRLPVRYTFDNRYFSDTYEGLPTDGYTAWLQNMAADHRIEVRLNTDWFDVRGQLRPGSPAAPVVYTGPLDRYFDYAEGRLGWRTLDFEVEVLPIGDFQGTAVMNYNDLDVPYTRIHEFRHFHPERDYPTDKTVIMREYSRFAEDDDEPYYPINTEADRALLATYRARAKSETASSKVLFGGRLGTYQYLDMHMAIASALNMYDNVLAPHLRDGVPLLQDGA
# Yp Topo-I inh = Yersinia pestis topoisomerase I inhibitors, primary screen, biochemical, cleavage product accumulation, plate reader, single point; Y. pestis Topo-I cleavage product accumulation; activity, % at 10 µM; 360,000 tested, 0.064% active; AID 504884, 2011; in the data active = activity above about 50%, passing the limit was not always enough
# BioA inh-1 = M. tuberculosis BioA enzyme inhibitors, primary screen, biochemical, plate reader, single point, HTS; inhibition, % at 9.99 µM; 360,000 tested, 0.096% active; purified M. tuberculosis BioA enzyme; in the data active = inhibition above about 40%
# Rv3671c inh = Rv3671c serine protease inhibitors, primary screen, biochemical, fluorescence polarization, M. tuberculosis H37Rv; P9WHR9; AID 2606, 2010; inhibition, % at 5.96 µM; 320,000 tested, 0.048% active; in the data active = inhibition above about 38%;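 note: extracellular domain of Rv3671c used as enzyme; 0% = enzyme with DMSO and 100% = no enzyme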
# RecA splice inh = Mtb RecA intein splicing inhibitors, primary screen, biochemical, fluorescence, HTS. Protein RecA (Mycobacterium tuberculosis (strain ATCC 25618 / H37Rv)), P9WHJ3. cell-free RecA intein splicing. inhibition, % (test concentration not listed). 290,000 tested, 0.75% active. AID 2221, 2009; in the data active = inhibition above about 30%;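 note: 0% = vehicle wells and 100% = reference inhibitor control wells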
# BioA inh-2 = Mtb BioA enzyme inhibitors, dose response, biochemical, plate reader, cherry-pick samples, set 03; shares compounds with BioA inh-1; purified BioA enzyme; max activity, %; 310 tested, under 10 active; AID 651679, 2012;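 note: top concentration of the dilution series was 10 µM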
# HepG2 cytotox = cytotoxicity in HepG2 cells, dose response, cytotoxicity control, cell-based, plate reader, cherry-pick, two tests; shares compounds with BioA inh-1; max activity, %; 310 tested, under 10 active
# NIH3T3 tox 5 = cytotoxicity in NIH3T3 fibroblasts, dose response, cytotoxicity control, cell-based, plate reader, cherry-pick, two tests. AID 651900, 2012. activity change, negative = cytotoxicity, % at 26 µM. 310 tested, under 10 active. shares compounds with BioA inh-1
# * hit, by the source's call; i = inactive; ? = inconclusive; · = not tested or not shown. Unless noted, the rule behind the calls is not given here.
SMILES,FadD28 FP inh,Mtb UGM inh,Yp Topo-I inh,BioA inh-1,Rv3671c inh,RecA splice inh,BioA inh-2,HepG2 cytotox,NIH3T3 tox 5
C=CS(=O)(=O)c1sc(Cl)c(N2CCOCC2)c1[N+](=O)[O-],-1,·,-4,·,·,7,·,·,·
O=C(C1CC1)N1CC[C@@H]2[C@H]1c1cc(Br)ccc1N[C@@H]2CO,·,·,·,88*,·,·,-3,i,-7
O=C(C[C@H]1C[C@@H]2c3cc(NC(=O)c4cccnc4)ccc3O[C@@H]2[C@@H](CO)O1)NCC(F)(F)F,·,·,·,44*,·,·,-5,i,0
CCOC(=O)c1c(NC(=O)CSc2nncs2)sc(C)c1-c1ccccc1,-9,-1,36,·,-7,12,·,·,·
COc1cc(C(=O)N2Cc3cc4ccccc4nc3C2C)cc(OC)c1OC (centres undefined),0,·,1,69*,·,·,-4,25,7
O=C(C[C@H]1CC[C@@H]2[C@H](COC[C@@H](O)CN2S(=O)(=O)c2cccc(Cl)c2)O1)NC1CCCC1,·,·,·,1,·,·,·,·,·
O=C(O)c1cc(-c2ccc(/C=C3\NC(=O)N(c4ccccc4)C3=O)o2)ccc1Cl,2,0,-7,0,-4,-29,·,·,·
COc1ccccc1-c1cc(C(F)(F)F)nc(S(=O)(=O)CCCC(=O)O)n1,-5,4,-9,60*,-5,24,-8,-3,-8
COc1ccc(Cn2ccc(=O)c(Cc3c(Cl)cccc3Cl)c2C)cc1,-4,-1,1,43*,0,8,5,?,?
CCc1ccc(NC2=CC(=O)C(=O)c3ccccc32)cc1,3,·,-8,·,·,·,·,·,·
CC(=O)c1c(C)[nH]c(C(=O)Nc2cccnc2)c1C,-2,0,1,58*,8,-1,-5,-11,3
Cc1ccc(-c2nn(-c3ccccc3)cc2CO)cc1,-4,-1,6,1,-12,2,·,·,·
O=C(c1ccccc1F)N1CC[C@@H]2[C@H](CO)Nc3ccc(Br)cc3[C@@H]21,·,·,·,83*,·,·,-6,i,7
O=C(Cn1nnc(-c2ccccc2)n1)Nc1ccc2c(c1)OCO2,0,1,10,-3,0,1,·,·,·
CC(=O)c1ccc(N2CCN(C(=O)c3ccc(Br)cc3)CC2)c(F)c1,-3,-3,23,93*,-7,-1,-6,-11,2
COc1ccc(-c2ccc3c(c2)C2CC3CCN2)cc1 (centres undefined),-2,·,1,86*,·,·,-9,-16,-8
COc1ccc(-c2n[nH]c3c2CN(C(=O)c2ccc(OC)c(OC)c2)CC3)cc1,-2,-2,15,86*,-3,2,-8,29,7
CN1c2ccc(Br)cc2[C@@H]2[C@@H](CCN2C(=O)Nc2cc(F)ccc2F)[C@@H]1CO,·,·,·,3,·,·,·,·,·
CCN(CC)CCNC(=O)c1cn(CC)c2ccc(S(=O)(=O)N3CCc4ccccc4C3)cc2c1=O,-2,0,7,59*,-1,-3,-6,-8,0
CCCN1CCN(C(=O)C2CCN(c3nnc(C)c4c(C)n(-c5ccc(C)cc5)nc34)CC2)CC1,-1,3,28,41*,-16,3,-5,17,-9
C[C@H]1CN([C@@H](C)CO)C(=O)Cc2cc(N(C)C)ccc2O[C@H]1CN(C)C(=O)Nc1ccccc1,·,·,·,0,·,·,·,·,·
COC(=O)C[C@@H]1CC[C@@H]2[C@H](COC[C@@H](O)CN2C(=O)Nc2cccc(F)c2)O1,·,·,·,46*,·,·,-7,i,-1
C[C@@H]1CN([C@@H](C)CO)C(=O)c2cc(-c3cccnc3)cnc2O[C@@H]1CN(C)C(=O)c1cccc(F)c1,·,·,·,0,·,·,·,·,·
COc1ccc(C2NN=C(c3c[nH]c4ccccc34)C2O)cc1 (centres undefined),-4,-1,-20,-1,-13,-3,·,·,·
CC(=O)Nc1ccc(N2CCCC(C)C2)c([N+](=O)[O-])c1 (centres undefined),2,-1,-10,·,7,-2,·,·,·
SMILES,FadD28 FP inh,Mtb UGM inh,Yp Topo-I inh,BioA inh-1,Rv3671c inh,RecA splice inh,BioA inh-2,HepG2 cytotox,NIH3T3 tox 5
O=C(Nc1ncc2c(n1)CC(c1ccco1)CC2=O)c1ccco1 (centres undefined),-2,-2,-1,54*,-2,-1,22,25,3
Cc1nn(C(C)C(=O)Nc2ccccc2Cl)c(=O)c2nn(-c3ccccc3)c(C)c12 (centres undefined),1,0,30,16,-6,-1,·,·,·
C[C@H](CO)N1C[C@H](C)[C@@H](CN(C)Cc2ccc3c(c2)OCO3)OCCCC[C@H](C)Oc2ccc(NS(=O)(=O)c3ccc(Cl)cc3)cc2C1=O,·,·,·,1,·,·,·,·,·
CCCCN1C(=O)c2ccc(C(=O)Nc3cccnc3)cc2C1=O,1,-1,-8,82*,-5,3,-7,6,-1
CC1(C)Cc2c(cnn2-c2cccc(F)c2)C(NC(=O)c2ccc(=O)[nH]n2)C1 (centres undefined),0,-3,2,9,-10,0,·,·,·
O=C(N[C@@H]1CC[C@@H](CCn2cc(C3(O)CCCC3)nn2)O[C@@H]1CO)C1CCCCC1,·,·,·,-2,·,·,·,·,·
CC(=O)c1ccc(N2CCN(C(=O)Cc3cccs3)CC2)cc1,-5,1,-14,49*,1,-6,-6,15,0
CCC(CO)[n+]1c(C)cc(/C=C2\Sc3ccccc3N2Cc2ccccc2)cc1C (centres undefined),-3,0,16,53*,-9,·,-6,14,-9
C[C@H]1CN([C@@H](C)CO)C(=O)c2cc(C#CC3CCCCC3)cnc2O[C@H]1CN(C)C(=O)c1ccncc1,·,·,·,1,·,·,·,·,·
CCc1ccc(CC2S/C(=C(\C#N)C(C)=O)NC2=O)cc1 (centres undefined),-2,2,-6,-1,-1,4,·,·,·
